High-throughput results: PubChem, National Center for Advancing Translational Sciences (NCATS)
3T3 cytotox: kills NIH 3T3 cells | NIH 3T3 viability, CellTiter-Glo ATP luminescence, 48-72 h | Potency, µM (doses to about 96.7 µM), for inactives: top-dose activity change, negative = cytotoxicity, hits mostly inhibitors | 94,000 tested, 4.3% active | AID 1345082; further: on the % scale 0 is the no-effect control and ±100 the full control effect; nearly all actives have a fitted effect of over 55% in size
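Cytotoxicity was measured by CellTiter-Glo ATP luminescence after 48 or 72 h compound exposure at 37 °C. Mouse NIH 3T3 fibroblasts were seeded at 400 cells/well and dosed by 23 nL pin transfer.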
HEK293 tox: HEK 293 cell cytotoxicity | 94,000 tested, 6.6% active | HEK 293 viability, ATP luminescence (CellTiter-Glo), 48-72 h | Potency, µM (titrated, usually from 115 µM), without a hit: at the top dose activity change, negative = cytotoxicity, most hits filed as inhibitors; further: on the % scale 0 is the no-effect control and ±100 the full control effect; nearly all actives have a fitted effect of over 60% in size
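HEK 293 seeded at 250 cells/well receive compound via pintool. After 48 or 72 hr at 37 degree Celsius, 5% CO2 and 95% humidity, CellTiter-Glo is dispensed and luminescence read following 10 min at room temperature.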
FLuc inh-1: blocks purified firefly luciferase enzyme activity | Potency, µM (highest dose often 115 µM), most hits filed as inhibitors | 76,000 tested, 2.5% active | purified P. pyralis luciferase, luminescence, biochemical | P08659; further: on the % scale 0 is the no-effect control and ±100 the full control effect; nearly all actives have a fitted effect of over 65% in size
Target sequence (P08659 whole entry, looked up): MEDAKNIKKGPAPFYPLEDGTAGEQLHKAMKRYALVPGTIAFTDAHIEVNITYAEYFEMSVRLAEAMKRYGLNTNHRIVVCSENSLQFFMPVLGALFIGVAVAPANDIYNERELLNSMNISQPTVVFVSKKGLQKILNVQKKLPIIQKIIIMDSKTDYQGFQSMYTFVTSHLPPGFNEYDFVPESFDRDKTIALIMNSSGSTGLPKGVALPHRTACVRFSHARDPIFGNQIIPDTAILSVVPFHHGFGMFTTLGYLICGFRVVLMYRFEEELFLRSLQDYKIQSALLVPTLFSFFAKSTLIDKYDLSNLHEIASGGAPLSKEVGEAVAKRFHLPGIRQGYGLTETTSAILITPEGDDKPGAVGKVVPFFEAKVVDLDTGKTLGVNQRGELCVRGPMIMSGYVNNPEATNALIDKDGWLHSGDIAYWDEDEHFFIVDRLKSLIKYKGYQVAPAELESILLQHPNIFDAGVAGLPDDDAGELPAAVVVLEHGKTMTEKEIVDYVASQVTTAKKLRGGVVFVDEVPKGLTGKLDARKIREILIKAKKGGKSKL
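Luminescence read by CCD imager after adding enzyme (10nM final) to wells holding compound, titrated in qHTS. Substrates 10uM each D-luciferin and ATP; buffer 50mM Tris acetate pH 7.5, 10mM Mg acetate, Tween-20, BSA.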
NPR1 antag: human Npr1 receptor antagonism | HEK293 hNpr1 GloSensor cGMP, ANP-stimulated luminescence | Potency, µM (top dose mostly 46.3 µM), for the others: top-dose activity change, negative = inhibition, actives largely listed as inhibitors | 76,000 tested, 1.6% active | AID 1347048; calls by dose curve; further: on the % scale 0 is the no-effect control and ±100 the full control effect; nearly all actives have a fitted effect of over 60% in size
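Compound pre-incubated 30 min at room temperature on GloSensor-loaded HEK293 cells stably carrying hNpr1 and the pGS-40F cGMP biosensor. Stimulation uses hNppA at 0.1 nM final; luminescence is taken at baseline and 20 min post-agonist.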
FLuc SDR -ATP: firefly luciferase binding stabilization, ATP absent; AID 1963318; Purified FLuc-C-HiBiT, Nano-Glo HiBiT luminescence, no ATP; shares compounds with FLuc inh-1; 1,300 tested, 7.8% active; Potency, µM (series often up to 32.7 µM), without a hit: top-dose activation (signal gain), usual class: activators; further: nearly all actives have a fitted effect of over 55% in size
FLuc SDR ATP: binders stabilizing firefly luciferase, plus ATP; Potency, µM (highest dose often 32.7 µM), without a hit: at the highest dose activation (gain of signal), actives largely listed as activators; 1,300 tested, 8.7% active; purified FLuc-C-HiBiT + ATP, HiBiT complementation luminescence; shares compounds with FLuc inh-1;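 further: signal reports ligand binding via conformational change of the enzyme rather than luciferase catalysis; % of control where 0% means no effect; nearly all actives have a fitted effect of over 55% in size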
FLuc inh-2: blocks firefly luciferase enzymatic activity. shares compounds with FLuc inh-1. purified FLuc-C-HiBiT enzyme, luciferin luminescence. Potency, µM (titrated, usually from 32.7 µM), for inactives: top-dose activity change, negative = inhibition, usual class: inhibitors. 1,300 tested, 42% active; further: on the % scale 0 is the no-effect control and ±100 the full control effect; nearly all actives have a fitted effect of over 70% in size
* marks the source's active call; other numbers are inactive results; [ ] = dose if it differs, or a comment. Sampled rows, rich in hits. Any-hit rate of the full collection: about 11%. Unless noted, the call rests on the fitted dose curve; in most records, active means well fitted curve in the direction sought with a large enough effect; inconclusive means small, poorly fitted or top-dose-only effect, or another doubt; inactive means no such curve, though single readings can be large; an effect the other way counts as inactive or inconclusive. Potency means the concentration at half of the fitted maximal effect.

For O=C1COc2ccc(OCc3cncs3)nc2CN1Cc1ccccc1 the results were 3T3 cytotox inconclusive, HEK293 tox inconclusive, FLuc inh-1 inactive and NPR1 antag -28%[70.6 µM].
Screening CCCc1noc(-c2ccn3c(CNC(=O)c4ccc(C)c(C)c4)nnc3c2)n1 returned 3T3 cytotox -3%, HEK293 tox -3%, FLuc inh-1 inactive and NPR1 antag 1%.
`COCCN1CCC2(C1)CN(C)c1ccc(C(=O)Nc3ccc(F)cc3)cc12` (centres undefined) gave 3T3 cytotox inconclusive, HEK293 tox 79µM*, FLuc inh-1 2.8µM*, NPR1 antag inconclusive, FLuc SDR -ATP inconclusive, FLuc SDR ATP inconclusive and FLuc inh-2 7.2µM*.
`CC(C)N1CC(C(=O)NCc2ccc(C(F)(F)F)cc2)NC1=O` (centres undefined) gave 3T3 cytotox -20%[138 µM] and HEK293 tox -29%[172 µM].
For COc1ccc(-c2ncc3c(n2)OCCN(C)C3=O)cc1F the results were FLuc SDR -ATP inconclusive, FLuc SDR ATP inconclusive and FLuc inh-2 18µM*.
Screening CN(C)c1cccc(C(=O)NC2CCN(c3cc(-c4ccc(Cl)cc4)[nH]n3)C2)c1 (centres undefined) returned 3T3 cytotox inconclusive, HEK293 tox inconclusive, FLuc inh-1 13µM*, NPR1 antag -29%, FLuc SDR -ATP 10%, FLuc SDR ATP inconclusive and FLuc inh-2 inconclusive.
Screening CCCCNC(=O)c1cccc2c1CCN2C(=O)c1ccc(F)cc1 returned 3T3 cytotox -23%, HEK293 tox inconclusive, FLuc inh-1 inactive and NPR1 antag 5%.
Cc1ccc(-n2ncc3c(N4CCCCCC4)ncnc32)cc1Cl was read as FLuc SDR -ATP inconclusive, FLuc SDR ATP inconclusive and FLuc inh-2 0.7µM*.
CCC(=O)NCCC1CCN(C(=O)Nc2ccc(C)c(F)c2)CC1 was read as 3T3 cytotox -3%, HEK293 tox 9%, FLuc inh-1 11µM*, NPR1 antag -3%, FLuc SDR -ATP inconclusive, FLuc SDR ATP inconclusive and FLuc inh-2 inconclusive.
For Cc1csc(NC(=O)C2CC(=O)N(c3n[nH]c4ccccc34)C2)n1 (centres undefined) the results were 3T3 cytotox -11%, HEK293 tox -19%, FLuc inh-1 inactive and NPR1 antag -1%.
Screening CNC(=O)c1cc(C2CC2)nc2onc(C3CCN(C(=O)c4ccccc4F)C3)c12 (centres undefined) returned 3T3 cytotox -24% and HEK293 tox -20%.
`Cc1ccc(-n2ncc3c(N4CCCCC4)nc(NCCCO)nc32)cc1` gave FLuc SDR -ATP 10%, FLuc SDR ATP 7% and FLuc inh-2 -10%.
Cc1cccc(OCC(=O)N2CCC(Cc3nc(-c4cnccn4)no3)CC2)c1 was read as 3T3 cytotox inconclusive, HEK293 tox -23%, FLuc inh-1 inactive and NPR1 antag -3%.
For O=C(NCCc1ccccc1F)c1ccc2oc(-c3ccncc3)nc2c1 the results were 3T3 cytotox -4%[138 µM] and HEK293 tox -11%[172 µM].
COc1ccc(CNC(=O)c2ccc3c(c2)N=C(C)c2c(C)ccc(C)c2S3)cc1 was read as 3T3 cytotox inconclusive, HEK293 tox 10µM*, FLuc inh-1 inactive, NPR1 antag -16%, FLuc SDR -ATP 13%, FLuc SDR ATP 8% and FLuc inh-2 2%.
Screening CCOC(=O)C1CCN(C(=O)c2ccc3nnc(-c4ccc([S+](C)(=O)[O-])cc4)n3c2)CC1 returned 3T3 cytotox -7% and HEK293 tox -1%.
O=C(NCc1ccc(F)cc1)c1nc(-c2ccc(Cl)nc2)c2cnccn12 was read as 3T3 cytotox -8% and HEK293 tox -1%.
Cc1cccc(CNC(=O)c2c(C)noc2-c2cccs2)c1 was read as 3T3 cytotox inconclusive, HEK293 tox inconclusive, FLuc inh-1 inactive and NPR1 antag -8%.
`Cc1ccc(OCC(=O)N2[C@@H]3CC[C@H]2CC(NC(=O)c2ccncc2)C3)cc1` (some centres undefined) gave 3T3 cytotox -7%, HEK293 tox -21%, FLuc inh-1 inactive and NPR1 antag -5%.
O=C(Nc1cccc(-c2ccc(N3CCOCC3)nn2)c1)Nc1ccc2c(c1)CCC2 was read as 3T3 cytotox -11%, HEK293 tox inconclusive, FLuc inh-1 0.89µM*, NPR1 antag inconclusive, FLuc SDR -ATP 26%, FLuc SDR ATP inconclusive and FLuc inh-2 2.8µM*.
`Cc1ccc(-c2nc(-c3ccccc3)no2)c(Cl)c1` gave FLuc SDR -ATP 3.9µM*, FLuc SDR ATP 3.5µM* and FLuc inh-2 0.2µM*.
Cc1nc(C)c(C(=O)N2Cc3ccccc3OC3(CCN(C(C)C)CC3)C2)s1 was read as 3T3 cytotox -22% and HEK293 tox -6%.
For COc1ccc(CN2CC3(CCN(C(=O)CCc4ccccc4)CC3)C2=O)cc1 the results were 3T3 cytotox -23% and HEK293 tox inconclusive.
CC(CCc1ccc(O)cc1)N1CCOc2c(O)cc(-c3nc4ccccc4s3)cc2C1 (centres undefined) was read as FLuc SDR -ATP 14%, FLuc SDR ATP 12% and FLuc inh-2 -8%.
`CN(C)CC1(O)CCCN(Cc2ccc(-c3ccc(Cl)cc3)o2)C1` (centres undefined) gave 3T3 cytotox inconclusive, HEK293 tox inconclusive, FLuc inh-1 inactive and NPR1 antag -3%.
COCCOc1ccc2c(n1)CCN(C(=O)c1nn(C)c3ccccc13)C2 was read as 3T3 cytotox -18%, HEK293 tox -13%, FLuc inh-1 inactive and NPR1 antag 4%.
Screening COc1ccc(-c2[nH]nc3ncc(-c4cccc(F)c4)nc23)c(C)c1 returned 3T3 cytotox inconclusive, HEK293 tox inconclusive, FLuc inh-1 inactive and NPR1 antag 1%[70.6 µM].
For O=C(Nc1c(C(=O)Nc2ccc(F)cc2)oc2ccccc12)c1cc2ccccc2o1 the results were FLuc SDR -ATP 22%, FLuc SDR ATP 14% and FLuc inh-2 7.9µM*.
COc1cccc(F)c1-c1ccc(COc2ccc3c(cnn3CCC(=O)O)c2)cc1 was read as 3T3 cytotox inconclusive, HEK293 tox inconclusive, FLuc inh-1 25µM*, NPR1 antag -8%[70.6 µM], FLuc SDR -ATP 16%[49.3 µM], FLuc SDR ATP 10%[49.3 µM] and FLuc inh-2 inconclusive.
